Assay results from PubChem BioAssay (NCI).
Compounds without any hit were thinned out: in the full panel of roughly 83,000, 20% have a hit.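 Cells were grown in 96-well plates and exposed to the test compound at a single concentration for 48 hours; results are reported as percent growth, with values below 10 considered active.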 Activity calls are given as the source filed them.

system: HL-60(TB) leukemia; assay: NCI-60 one-dose screen, 48 h (100 = growth as untreated, 0 = no growth, -100 = all killed); details: 10 µM unless noted

Row | Compound | growth
1 | CCCCN1C(=O)/C(=c2\sc3n(c2=O)C2C(NN=3)N(CC)C(=O)N2CC)c2cccc(C)c21 (stereo not given) | 2.95% (active)
2 | O=C(Nc1cc(Cl)cc(Cl)c1)Nc1ccc2oc(=O)ccc2c1 | 0.984% (active)
3 | Cc1ccc(/C=N/Nc2nc(Nc3ccccc3)nc(Nc3ccc(S(N)(=O)=O)cc3)n2)cc1 | 75.2% (inactive)
4 | O=[N+]([O-])c1ccc(O)c2ncccc12 | -5.62% (active)
5 | COc1ccc(-c2nn3c(-c4ccccc4F)nnc3s2)cc1 | 47.7% (inactive)
6 | CC1(C)CC[C@]2(C(=O)N3CCOCC3)CC[C@]3(C)C(=CC[C@@H]4[C@@]5(C)C/C(=C/c6ccccn6)C(=O)C(C)(C)[C@@H]5CC[C@]43C)[C@@H]2C1 | 6.91% (active)
7 | O=c1oc2ccc(-c3ccc(F)cc3F)cc2c(=O)n1-c1ccc(F)c(F)c1 | -18.9% (active)
8 | CCOC(=O)c1ccc(N/C=C/C(=O)c2ccccc2)cc1 | 84.3% (inactive)
9 | CC1(C)CC[C@]2(C(=O)O)CC[C@]3(C)C(=CC[C@@H]4[C@@]5(C)CC/C(=N\OCCC#N)C(C)(C)[C@@H]5CC[C@]43C)[C@@H]2C1 | 148% (inactive)
10 | C=CCn1c(SCC(=O)c2ccc(Br)cc2)nnc1-c1c[nH]c2ccccc12 | 92.3% (inactive)
11 | O=C(CSc1nnc(-c2ccc3nc(-c4ccccc4)[nH]c3c2)o1)Nc1ccc(C(=O)/C=C/c2ccccc2)cc1 | 109% (inactive)
12 | Nc1nc(-c2cccc([N+](=O)[O-])c2)c(N=Nc2ccccc2Cl)s1 | 93.7% (inactive)
13 | N/C(=N\c1nc2ccc([N+](=O)[O-])cc2s1)C(Cl)(Cl)Cl | 20.7% (inactive)
14 | COc1cc(O)c2c(c1)/C=C/C[C@H](O)[C@H](O)C(=O)/C=C\C[C@H](C)OC2=O | -9.6% (active)
15 | Cn1cc(-c2nc(N)nnc2-c2c[nH]c3ccc(Br)cc23)c2cc(F)ccc21 | 75.3% (inactive)
16 | O=C(Nc1cc(C(F)(F)F)cc(C(F)(F)F)c1)Nc1ccc2oc(=O)ccc2c1 | -24.3% (active)
17 | COc1cc2cc(Oc3ccc(NC(=O)Nc4ccc(F)c(C(F)(F)F)c4)cc3)c(C)nc2cc1OCCN(C)C | 94.3% (inactive)
18 | CC(=O)/C(N=Nc1ccc2oc(=O)ccc2c1)=C(\C)O | -15.3% (active)
19 | C=C1CCc2nc(SCC(=O)O)ccc2N1 | 96% (inactive)
20 | CN(C)CCCNc1c2ccc(Cl)cc2nc2c1oc1ccc(Cl)cc12 | -53.9% (active)

Row | Compound | growth
21 | COc1cc(/C=C2/C(=O)Nc3ccc(Cl)cc32)ccc1OCc1ccc(Cl)cc1 | 102% (inactive)
22 | CCOC(=O)C1=C(C)Nc2nc3ccccc3n2C1c1cccc(Br)c1 (stereo not given) | 22.8% (inactive)
23 | COc1ccc(/C(=N\N=C(N)N)c2ccc(Cl)cc2)cc1OC | 44.9% (inactive)
24 | Cc1ccc(C2CC(c3ccc(Nc4nc(NCCO)nc(Nc5ccc(Cl)cc5)n4)cc3)=Nc3c(N)nc(N)nc3N2)cc1 (stereo not given) | 10.2% (inactive)
25 | Fc1ccccc1/C=C(/C1=NCCN1)n1cnc2ccccc21 | 94.5% (inactive)
26 | O=C(Nc1ccc(N=Cc2c(O)[nH]c3ccccc23)cc1)Nc1nccs1 | 42% (inactive)
27 | NS(=O)(=O)c1ccc(Nc2nc(N/N=C/CCc3ccccc3)nc(Nc3ccccc3)n2)cc1 | 107% (inactive)
28 | COc1ccc(-c2ccnc3c(C#N)c(Nc4ccccc4)nn23)cc1OC | 71.1% (inactive)
29 | C#CC(=O)N(c1ccc(OC)cc1OC)C(C(=O)NCC(=O)OCC)c1cccs1 (stereo not given) | -51.2% (active)
30 | COc1cc(/C=C/C(=O)c2ccc(NC(=O)CSc3nnc(-c4ccc5nc(-c6ccccc6)[nH]c5c4)o3)cc2)cc(OC)c1OC | 69% (inactive)
31 | COc1cc2nc(Cl)nc(Nc3cccc(C4=Nc5c(N)nc(N)nc5NC(c5ccc(Cl)cc5)C4)c3)c2cc1OC (stereo not given) | -30.3% (active)
32 | Brc1ccc(-c2cc(-c3ccc4c(c3)OC=CO4)n[nH]2)s1 | 78.8% (inactive)
33 | CC(=O)Nc1ccccc1-c1nc2ccccc2s1 | 99.5% (inactive)
34 | O=C1[C@@H]2Cc3c([nH]c4ccccc34)[C@H](c3c(Cl)cccc3Cl)N2C(=O)CN1C1CCN(Cc2ccccc2)CC1 | 29.3% (inactive)
35 | N[C@@H](Cc1cn(-c2c3ccccc3nc3ccccc23)nn1)C(=O)O | 95.5% (inactive)
36 | Cc1ccc(S(=O)(=O)NCCNc2nc(Nc3ccc(N4CCN(C)CC4)cc3)nc3ccsc23)cc1 | 86.4% (inactive)
37 | NS(=O)(=O)c1ccc(Nc2nc(N/N=C/c3ccccn3)nc(Nc3ccccc3)n2)cc1 | 2.68% (active)
38 | CCOC(=O)/C(F)=C/C1CC1C1CCCCC1 (stereo not given) | 98.7% (inactive)
39 | O=C(Nc1nc2ccc([N+](=O)[O-])cc2s1)Nc1ccccc1Br | 37.1% (inactive)
40 | CCN(CC)c1ccc2c(c1)Oc1nc(N)c(C#N)c(N)c1C2Sc1ccc(C)cc1 (stereo not given) | -24.4% (active)
